Bioassay records from PubChem BioAssay.
SMN2 splice enh = SMN2 splice variant enhancement. HEK293 SMN2-luciferase splicing reporter, luminescence, 30-36 h. 2.8% of 210,000 active. AID 1458. Potency, µM (series often up to 46.1 µM), inactives show top-dose activity change, positive = activation, hits mostly activators; also: % of control where 0% means no effect; nearly all actives have a fitted effect of over 55% in size
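qHTS luciferase splicing reporter: luminescence rises when SMN2 exon 7 is included in transfected HEK293 cells. Compound exposure lasted 30-36 h at 37C, with 4.5 mM final sodium butyrate as control, followed by a ONE-Glo read.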
FLuc modulator = counter-screen for miR-21 project: firefly luciferase inhibitors or activators; purified FLuc, Km substrates, luminescence inhibition; 6.9% of 360,000 active; P08659; Potency, µM (series often up to 57.5 µM), for inactives: at the top dose activity change, negative = inhibition, actives largely listed as inhibitors; AID 588342;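 also: plate controls were vehicle for no effect and reference inhibitor for full effect; nearly all actives have a fitted effect of over 55% in size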
Target sequence (P08659 whole entry, looked up): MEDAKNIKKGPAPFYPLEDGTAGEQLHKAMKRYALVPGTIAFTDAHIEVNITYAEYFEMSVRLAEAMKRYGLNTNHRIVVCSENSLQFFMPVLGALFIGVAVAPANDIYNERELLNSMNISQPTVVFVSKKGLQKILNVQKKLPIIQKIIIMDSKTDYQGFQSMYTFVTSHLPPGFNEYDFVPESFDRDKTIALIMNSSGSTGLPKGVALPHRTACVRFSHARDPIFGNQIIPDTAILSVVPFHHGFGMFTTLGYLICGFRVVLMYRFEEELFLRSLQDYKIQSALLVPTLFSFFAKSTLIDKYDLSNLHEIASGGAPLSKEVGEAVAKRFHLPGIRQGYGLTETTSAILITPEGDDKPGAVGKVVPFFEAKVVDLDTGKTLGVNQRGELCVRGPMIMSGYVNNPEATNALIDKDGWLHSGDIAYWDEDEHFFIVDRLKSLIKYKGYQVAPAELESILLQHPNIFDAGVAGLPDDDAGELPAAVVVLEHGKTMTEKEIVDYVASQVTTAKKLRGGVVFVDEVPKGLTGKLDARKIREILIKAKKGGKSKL
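Biochemical qHTS of compounds, final roughly 60 µM downward over six points, against 10 nM purified firefly luciferase using Km concentrations of substrates (10 uM D-luciferin, 10 uM ATP) in Tris acetate pH 7.5 buffer; luminescence output.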
ELG1 genotox = inducers of genotoxicity in HEK293T ELG1-luciferase cells; 1.3% of 330,000 active; Potency, µM (highest dose often 46 µM), for the others: at the highest dose activity change, positive = activation, usual class: activators; HEK293T ELG1-luciferase reporter, luminescence, 16 h; also: % of control where 0% means no effect; nearly all actives have a fitted effect of over 60% in size
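HEK293T cells expressing luciferase-tagged ELG1 were exposed to compound or DMSO vehicle for 16 hr at 37 °C and 5% CO2. Luciferase activity was then measured with ONE-Glo after 30 min at room temperature.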
Rab9 promoter act = activates the Rab9 promoter; Potency, µM (highest dose often 9.22 µM), inactives show top-dose activation, negative = inhibition, actives largely listed as activators; 2.8% of 320,000 active; Huh7 Rab9 promoter-luciferase reporter, luminescence, 24 h; also: % of control where 0% means no effect; nearly all actives have a fitted effect of over 60% in size
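Steps: seed 1500 Huh7 Rab9-luc cells per well, rest 2 h at 37 °C; add compound in DMSO; incubate 24 h; add luciferase reagent, 10 min ambient; read luminescence.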
ELG1 DNA repair = inhibitors of ELG1-dependent DNA repair in HEK293T cells; 2.3% of 330,000 active; Potency, µM (highest dose often 46.1 µM), for inactives: at the highest dose activity change, negative = inhibition, actives largely listed as inhibitors; HEK293T ELG1-luciferase reporter, luminescence, 16 h; DNA damage induced by 5-fluorouridine; also: % is scaled to controls: 0 for no effect and ±100 for the full control effect; nearly all actives have a fitted effect of over 55% in size
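Luminescence from the luciferase reporter, measured 30 min after ONE-Glo reagent at room temperature, was the read-out. Beforehand, 2,000 cells per well were exposed for 16 hr at 37 °C to 5-fluorouridine together with compound or vehicle.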
NPC1 prom act = NPC1 promoter activation; 2.4% of 320,000 active; Huh7 NPC1 promoter luciferase reporter, 24 h; Potency, µM (highest dose often 9.22 µM), inactives show at the highest dose activation, usual class: activators; also: % of control where 0% means no effect; nearly all actives have a fitted effect of over 60% in size
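Stably transfected Huh7 (NPC1 promoter→luciferase), 1500 cells/well in Opti-MEM + 10% FBS, 2 h settle, then compound 24 h at 37 °C. Luminescence after 10 min with Amplite reagent.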
The depositor's hits bear a star; u = inconclusive; x = not tested or not shown; [ ] = remark or other dose. In the library only some 9.4% were active in any assay of this set; here they are far more common. Calls follow the shape of the dose curve; as a rule, active = well fitted curve in the direction sought with a large enough effect; inconclusive = small, poorly fitted or top-dose-only effect, or another doubt; inactive = no such curve, though single readings can be large; an effect the other way counts as inactive or inconclusive. Potency is read from the fitted curve at half-maximal effect.

SMILES | SMN2 splice enh | FLuc modulator | ELG1 genotox | Rab9 promoter act | ELG1 DNA repair | NPC1 prom act
Cc1cccc(C(=O)Nc2cc3nn(-c4ccc(C(C)C)cc4)nc3cc2C)c1 | 8.5% | 2.13µM* | x | x | x | x
COCCc1nn2c(=O)cc(COC(=O)c3ccccc3C)nc2s1 | x | 2.7% | x | x | x | x
COc1ccc(/C=C2\Sc3ccc(C(=O)N4CCCC4)cc3N(C)C2=O)cc1OC | x | -1.4% | -3.9% | -10.6% | u | -4.5%
O=C(OCCc1cc2ccccc2c(=O)o1)c1ccco1 | x | 5.36µM* | 3.4% | -4.2% | 30.3% | 0.8%
C=CCn1c(SCc2ccccc2)nc2scc(-c3ccc(C)o3)c2c1=O | -8.3% | 0.8% | -1.9% | -6.9% | -13.7% | 0.2%
CC1=Nn2c(nnc2-c2n[nH]c3c2CCC3)SC1 | -4.6% | 3.0% | 12.1% | 1.8% | 12.6% | -4.8%
O=C(CSc1n[nH]c(-c2ccccn2)n1)Nc1ccc(Cl)cc1 | x | 1.8% | 1.3% | -36.8% | 20.6µM* | -40.2%
O=C(Nc1cc(=O)c2ccccc2o1)N1CCCCC1 | u | 2.9% | -7.3% | -9.4% | 14.6µM* | -1.1%
COc1ccc(Cc2nc3ccc(C(=O)NCCCSC)cc3o2)cc1OC | x | 16.9µM* | 17.5% | u | u | u
Cc1nc(SCC(=O)N2CCOCC2)c2c3c(sc2n1)CCC3 | x | x | -1.8% | x | 20.6µM* | x
CC(C)n1cc(NC(=O)COc2ccccc2Cl)cn1 | x | -4.3% | 3.0% | 5.2% | 17.2% | -4.0%
Nc1cc(S(=O)(=O)O)ccc1O | 0.2% | x | x | x | x | x
CC(C)(C)OC(=O)C[C@H]1C/C=C\C[C@@H](CC(=O)N(CCO)Cc2ccccc2)C(=O)N[C@H](Cc2c[nH]c3ccccc23)COC1=O | x | x | -2.4% | x | 20.6µM* | x
Cc1ccc(Cl)cc1N1C(=O)N(Cc2ccc(C#N)cc2)c2ccccc2S1(=O)=O | x | 5.7% | x | x | x | x
O=C(CCc1ccccc1)NCC(=O)N/N=C/c1ccc(O)cc1O | x | -3.7% | u | -15.8% | 8.2µM* | -9.5%
CCN(CC)S(=O)(=O)c1cc(C(=O)OCC(=O)Nc2ccc(-c3nc4ccc(C)cc4s3)cc2)ccc1F | 1.58µM* | 5.36µM* | 10.3µM* | 0.316µM* | u | 0.398µM*
Cc1cc(=O)[nH]c2c(C)cc(S(=O)(=O)N3CCCCC3)cc12 | x | 0.0% | 16.4µM* | -9.8% | u | -9.6%
O=C(Nc1nc(-c2cccs2)c(C(=O)C(F)(F)F)s1)c1ccccc1 | -91.8% | 16.9µM* | -0.8% | -10.6% | -11.9% | -0.2%
Cc1cccc(NC(=O)COc2ccc3oc4c(c3c2)CCCC4)n1 | 2.9% | u | 27.2% | -3.5% | u | 15.9%
Nc1nccc(/C=C/c2c(Cl)cccc2Cl)n1 | x | u | -0.6% | -0.8% | u | -0.8%
O=C(NCc1ccccn1)c1ccc(Cl)s1 | -19.5% | 0.4% | 13.4% | 13.6% | u | 0.6%
Nc1nonc1-c1noc(CCCN2C(=O)c3ccccc3C2=O)n1 | u | 23.9µM* | u | u | u | u
Cc1ccc(C)c(OCc2cc(C(=O)N3CCN(c4ccccc4)CC3)no2)c1 | x | 19µM* | 29.5% | 3.98µM* | u | 2.82µM*
COc1ccc(S(=O)(=O)NCc2cccnc2)cc1OC | x | -1.8% | -0.2% | -5.9% | 2.3% | -0.8%
COCC(=O)n1nc(NCc2ccc(OC)cc2)nc1NCc1ccc(OC)cc1 | 10.6% | -15.0% | 1.1% | -0.7% | 3.2% | -2.4%
SMILES | SMN2 splice enh | FLuc modulator | ELG1 genotox | Rab9 promoter act | ELG1 DNA repair | NPC1 prom act
COc1cccc2sc(Nc3nnc(-c4ccccc4Cl)o3)nc12 | -23.0% | 12µM* | 11.3% | -14.5% | u | -15.5%
CC(=O)c1cccc(NC(=O)Cc2cccs2)c1 | -6.3% | u | 3.3% | 29.6% | -1.7% | 23.8%
CCCCN(CCCC)CCNC(=O)Cn1nc(CC)n2c(cc3sc(C)cc32)c1=O | 3.8% | -5.6% | x | x | x | x
CN(CC(=O)Nc1cccc(S(=O)(=O)N2CCOCC2)c1)CC(=O)Nc1ccc(Cl)c(C(F)(F)F)c1 | x | 4.6% | 16.2% | -5.5% | 12.6µM* | -1.5%
CC(C)[C@H](NC(=O)OC(C)(C)C)C(=O)N1CCC(C(=O)N[C@@H](C)C(=O)Nc2ccc(F)cc2)CC1 | x | 0.6% | -3.6% | -0.4% | 5.4% | -3.0%
C[C@H](C(=O)c1ccccc1)C(c1ccccc1)N1CCOCC1 (some centres undefined) | -7.6%[9.22 µM] | x | x | x | x | x
